Tests used:
Assay in all cases: PBM binding z-score (relative to random genomic background probes); higher = stronger binding; sequences stand for … in GC…GCGATTGACAGCGTAGAATGAAGG
[1] = tested on: PPARg:RXRa DBDmut IVT, anti-RXR (DBD mutation: RXRa K156A/R161A, NR concentration 270 nM, RXRa partner concentration 90 nM)
Method in brief: (§1)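 Ligand-free nuclear receptor dimers were applied to custom Agilent 4×180K protein-binding microarrays whose double-stranded probes carried direct-repeat seeds, single-nucleotide variants, half-site ablations and random human genomic background sequences in 34-nt variable regions. Incubation lasted 1 h. Binding z-scores were computed against the random background probes from regression-normalized fluorescence.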

[2] = tested on: PPARg:RXRa IVT, anti-PPARg (NR concentration 270 nM, RXRa partner concentration 90 nM)
Method in brief: as §1

[3] = tested on: PPARg DBDmut:RXRa IVT, anti-PPARg (DBD mutation: PPARg1 K132A/R137A, NR concentration 270 nM, RXRa partner concentration 90 nM)
Method in brief: as §1

[4] = tested on: PPARg DBDmut IVT, anti-PPARg (DBD mutation: PPARg1 K132A/R137A, NR concentration 270 nM)
Method in brief: as §1

[5] = tested on: PPARg homodimer (NR concentration 180 nM)
Method in brief: as §1

[6] = tested on: PXR:RXRa (NR concentration 270 nM, RXRa partner concentration 90 nM)
Method in brief: as §1

[7] = tested on: PXR homodimer (NR concentration 270 nM)
Method in brief: as §1

[8] = tested on: RARa:RXR (NR concentration 270 nM, RXRa partner concentration 90 nM)
Method in brief: as §1

[9] = tested on: RARa homodimer (NR concentration 270 nM)
Method in brief: as §1

[10] = tested on: RARb:RXRa (NR concentration 270 nM, RXRa partner concentration 90 nM)
Method in brief: as §1

[11] = tested on: RARb homodimer (NR concentration 270 nM)
Method in brief: as §1

[12] = tested on: RARg:RXRa (NR concentration 270 nM, RXRa partner concentration 90 nM)
Method in brief: as §1

[13] = tested on: RARg homodimer (NR concentration 270 nM)
Method in brief: as §1

[14] = tested on: RXRa DBDmut IVT, anti-RXR (DBD mutation: RXRa K156A/R161A, NR concentration 90 nM)
Method in brief: as §1

[15] = tested on: RXRa homodimer (NR concentration 180 nM)
Method in brief: as §1

[16] = tested on: THRa:RXRa (NR concentration 90 nM, RXRa partner concentration 90 nM)
Method in brief: as §1

[17] = tested on: THRa homodimer (NR concentration 90 nM)
Method in brief: as §1

[18] = tested on: VDR homodimer (NR concentration 270 nM)
Method in brief: as §1

Sequence	PBM binding z-score [1]	PBM binding z-score [2]	PBM binding z-score [3]	PBM binding z-score [4]	PBM binding z-score [5]	PBM binding z-score [6]	PBM binding z-score [7]	PBM binding z-score [8]	PBM binding z-score [9]	PBM binding z-score [10]	PBM binding z-score [11]	PBM binding z-score [12]	PBM binding z-score [13]	PBM binding z-score [14]	PBM binding z-score [15]	PBM binding z-score [16]	PBM binding z-score [17]	PBM binding z-score [18]
CGAACTAGGTCATTGACAGCACAGTGAATAGTAA	7.82	8.09	2.12	2.03	1.52	1.18	0.34	1.77	0.733	3.58	2.36	3.46	4.03	2.29	2.47	2.31	0.694	1.08
CCTACTGGGCCACGATAGGTCATTGATTCAGTGA	5.57	5.44	0.89	-0.512	1.33	1.49	0.172	2.14	0.152	2.06	2.93	2.17	2.17	-0.409	1.92	2	-0.0133	0.0413
TAGCCTAGGTCATGGGCCACTATACCACGCGAAC	2.09	3.43	0.102	-0.16	1.27	1.72	-0.144	2.66	-0.0929	3.8	3.27	4.38	4.64	0.641	3.72	3.14	1.57	0.754
TGAATGAGGTTAATGATCAGGGAACGTGGCGTCG	2.04	1.98	1.1	0.18	0.483	0.561	0.0582	0.918	0.17	1.52	0.436	1.4	1.07	0.589	1.67	1.97	0.6	0.544
TAGCGTAGGTCATGCGGGCCAGTATAGTGTCGGC	0.799	2.08	0.502	-0.521	0.769	2.18	-0.691	2.98	-0.473	3.77	2.91	4.14	4.63	0.594	3.78	2.27	-0.424	0.141
ATCAAAAGGTCGTGAGGTGAGTATACAGAAAGGC	0.609	2.81	1.96	1.55	2.38	3.53	1.09	4.34	1.26	4.29	3.41	4.87	4.4	1.25	5.51	3.49	1.89	1.49
ATCGAAAGGTCGACGAGGTGAGTATACACCGTTT	0.442	1.82	0.853	1.45	1.32	3.15	0.642	4.09	1.19	3.73	3.04	4.03	3.9	1.38	4.46	3.84	0.669	0.929
TCGAGTAGGTTAACAATGGGGCATTCAGCTTTCT	3.65	2.78	0.124	0.191	0.25	0.403	-0.277	0.753	-0.553	0.976	0.737	1.49	0.51	0.509	0.809	0.284	-0.587	-0.182
ACTTACGGGTCAATGAGGTTATAGCACGCGTATA	3.32	3.66	1.87	1.58	1.79	4.89	2.68	4.53	1.1	3.86	3.59	5.05	4.75	2.58	6.03	4.16	1.57	3.35
ACTTACGGGTCAACTAGGTTATAGCACGCGTATA	3.88	4.98	1.29	1.61	2.6	4.26	0.766	4.91	1.54	4.36	3.63	5.71	5.16	2.08	5.82	3.52	0.857	2.03
CCTAGCAGGCCAGGGTCACGCAAGCATTTCGCTT	-0.356	1.95	-1.04	-1.59	1.16	3.96	-0.56	4.99	-0.191	3.4	3.51	4.73	3.74	0.0811	5.81	3.6	1.62	1.53
GGATATAGGTAATACAAGGTGAAAGTCCGATTGT	5.48	5.34	1.29	1.44	1.17	1.02	0.527	2.01	1.8	0.806	1.38	0.879	0.935	0.283	0.977	4.46	1.64	0.913
CCTTACGGGTCCCGAGGTTATAGCACGACGAGCG	-1.26	-0.545	-0.471	-1.66	-0.111	0.32	-0.277	0.482	0.138	0.514	0.515	0.416	0.388	-1.34	0.999	1.1	0.132	0.162
ACTAGTTGGTCAGCTAAGGTCACACACAATTCGG	1.38	2.77	0.873	0.678	3.37	5.12	1.46	4.92	2.09	4	4.54	4.33	4.53	1.25	4.2	5.21	5.38	2.63
